From PubChem BioAssay
Most compounds without a hit are left out; they make up all but 3% or so of the library.
EWS-Fli inh = inhibitors of EWS/Fli oncoprotein transcriptional activity. A673 NR0B1-luciferase reporter, viability-normalised. inhibition, % at 12.6 µM. 350,000 compounds, 0.67% hits. AID 651661;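 active means mean inhibition of at least 50% after viability correction, with every replicate also passing that limit; inconclusive means mean reaches 50% but only one of two replicates passes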;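 further: firefly luciferase signal divided by Alamar Blue viability fluorescence both relative to DMSO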
ABHD5-PLIN5 inh = ABHD5-PLIN5 protein interaction inhibition | Q00G26+Q8WTS1 | Split G. princeps luciferase complementation, luminescence, 4 h | inhibition, % at 4 µM | 360,000 compounds, 0.78% hits | AID 602281;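 active means inhibition above the mean inhibition across every tested compound plus 3 SD, cut at about 22% in these data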;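 further: 0% = DMSO only wells and the 100% control is not disclosed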
Target sequence (Q00G26 whole entry, looked up): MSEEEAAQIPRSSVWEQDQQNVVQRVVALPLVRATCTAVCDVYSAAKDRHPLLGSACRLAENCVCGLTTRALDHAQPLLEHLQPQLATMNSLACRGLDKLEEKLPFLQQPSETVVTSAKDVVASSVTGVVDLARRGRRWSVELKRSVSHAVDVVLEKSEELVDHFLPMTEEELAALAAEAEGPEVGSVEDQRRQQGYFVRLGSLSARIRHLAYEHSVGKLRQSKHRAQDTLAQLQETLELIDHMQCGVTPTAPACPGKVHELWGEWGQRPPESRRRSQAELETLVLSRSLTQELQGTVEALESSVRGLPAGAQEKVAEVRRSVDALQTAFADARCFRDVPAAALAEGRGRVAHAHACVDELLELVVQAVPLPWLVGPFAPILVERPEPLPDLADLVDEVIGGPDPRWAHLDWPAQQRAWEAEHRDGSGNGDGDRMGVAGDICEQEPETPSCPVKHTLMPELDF
Target sequence (Q8WTS1 whole entry, looked up): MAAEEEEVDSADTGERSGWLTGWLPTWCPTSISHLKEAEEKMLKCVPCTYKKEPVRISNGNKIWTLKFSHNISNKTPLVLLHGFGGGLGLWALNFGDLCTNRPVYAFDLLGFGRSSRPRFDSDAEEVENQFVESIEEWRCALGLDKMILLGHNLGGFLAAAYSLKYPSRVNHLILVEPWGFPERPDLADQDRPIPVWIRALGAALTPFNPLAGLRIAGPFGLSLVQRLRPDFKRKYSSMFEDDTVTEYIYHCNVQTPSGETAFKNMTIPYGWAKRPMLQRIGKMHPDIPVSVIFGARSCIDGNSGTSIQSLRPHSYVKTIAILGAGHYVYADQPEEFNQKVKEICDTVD
PAX8 inh HTS = PAX8 transcriptional activity inhibition | 360,000 compounds, 1.2% hits | AID 652154 | inhibition, % at 12.6 µM | RMG-I TPO-luciferase reporter, SteadyGlo, 24 h;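 active means mean replicate inhibition at least 60% with every replicate also reaching 60%; inconclusive means only one of the two criteria is met; inactive means mean below 60% and not all replicates reaching 60%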;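 further: luciferase light reporting Pax8 driven TPO promoter activity; plate controls were median of neutral control wells for no effect and mitoxantrone controls for full effect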
TRPM1 prom inh = MITF TRPM1 promoter inhibition in SK-MEL-5 cells; SK-MEL-5 TRPM1 promoter luciferase, 24 h; inhibition, % at 12.5 µM; 330,000 compounds, 0.83% hits;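 active means mean inhibition across replicates of 60% or more, whatever share of single replicates reaches that level; inconclusive means some that reach 60%, reason not given; inactive means mean inhibition across replicates below 60%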
Shn3 3UTR inh = reduces Shn3 3'UTR luciferase signal in osteoblasts. Clone20 osteoblast Shn3 3'UTR firefly luciferase, 24 h. 360,000 compounds, 0.52% hits. AID 588674. inhibition, % at 12.5 µM;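 active means mean inhibition of at least 75% with every replicate also reaching 75%; inconclusive means mean inhibition at least 75% but some replicate below; inactive means mean inhibition below 75%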;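 further: 0% = median of neutral control wells and 100% = pilot-screen positive control compound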
Peg3 promoter = reduces Peg3 promoter-driven luciferase expression in HeLa. HeLa PEG-Prom luciferase reporter, luminescence, overnight. inhibition, % at 20 µM. 360,000 compounds, 1.7% hits;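 active means inhibition of at least 50% at 20 µM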
* hit, by the source's call; ? = inconclusive; . = no result given; ! = a repeat was not active.

SMILES | EWS-Fli inh | ABHD5-PLIN5 inh | PAX8 inh HTS | TRPM1 prom inh | Shn3 3UTR inh | Peg3 promoter
CO[C@@H]1CN(C)C(=O)c2cc(NC(=O)c3ccccc3)ccc2OC[C@H](C)N(C)C[C@H]1C | 1.6 | . | . | . | . | .
Cn1cnc([N+](=O)[O-])c1S(=O)(=O)Nc1ccccc1 | -24.6 | 21.1 | 0.2 | 8.5 | -16.1 | -0.7
COC(=O)c1c(NC(=O)c2ccc(S(=O)(=O)N3CC(C)OC(C)C3)cc2)sc2c1CCN(C)C2 (stereo not drawn) | 23.0 | 6.2 | -3.4 | . | 15.5 | 17.3
CCCCCn1c(N2CCC(Cc3ccccc3)CC2)nc2c1c(=O)[nH]c(=O)n2C | . | -8.0 | . | 6.5 | 52.4 | 64.2*
CO[C@H]1CN(C)C(=O)c2ccc(NC(C)=O)cc2OC[C@H](C)N(CCc2ccccc2)C[C@H]1C | 13.7 | . | . | . | . | .
CCCC(=O)Nc1ccc2c(c1)C(=O)N(C)C[C@@H](OC)[C@H](C)CN(C)[C@@H](C)CO2 | -10.5 | . | . | . | . | .
OC(CNCCc1ccc(C(F)(F)F)cc1)COC(c1ccccc1)c1ccccc1 (stereo not drawn) | 29.4 | -4.9 | 23.0 | 4.6 | 31.8 | 111.0*
Cc1ccc(C(=O)N/N=C/c2cccc(OC(=O)/C=C/c3ccco3)c2)cn1 | -24.8 | 0.2 | -140.7 | -28.4 | -48.2 | -81.3
CN1C(=O)c2cc(NS(C)(=O)=O)ccc2OC[C@H]2O[C@@H](CC(=O)N3CCOCC3)CC[C@@H]21 | 1.5 | . | 5.1 | . | . | .
CCCCCCCC(=O)N/N=C/c1ccc([N+](=O)[O-])o1 | -2.0 | 2.8 | -8.9 | 36.8 | 3.7 | -9.9
NCC[C@H]1CC[C@H](NC(=O)C2CCCCC2)[C@@H](CO)O1 | -5.0 | . | -4.8 | . | . | .
COc1cc(C(=O)NC2CCN(C)CC2)ccc1Nc1ncc2c(n1)N(CCc1ccccc1)CCC(=O)N2C | 54.2* | 5.6 | -64.0 | ? | -37.4 | -64.0
O=C(C[C@H]1CC[C@@H]2[C@H](COC[C@@H](O)CN2Cc2cccc(C(F)(F)F)c2)O1)NCc1ccc(F)cc1 | 20.5 | . | 12.3 | . | . | .
O=C(CCCN1C(=O)/C(=C\c2ccccc2)SC1=S)Nc1cccc(C(=O)O)c1 | 1.4 | 4.3 | 14.8 | 6.9 | 5.2 | -17.8
COc1ccc(S(=O)(=O)Nc2ccc3c(c2)CC(=O)N([C@@H](C)CO)C[C@@H](C)[C@H](CN(C)C)O3)cc1 | -13.0 | . | -14.2 | . | . | .
COc1ccc(CN(C)C[C@H]2Oc3ccc(NC(=O)Nc4ccc5c(c4)OCO5)cc3CC(=O)N([C@H](C)CO)C[C@H]2C)cc1 | -14.7 | . | 103.5* | . | . | .
C[C@H](CO)N1C[C@H](C)[C@H](CN(C)C(=O)CCN(C)C)OCc2ccccc2-c2ccccc2C1=O | -1.6 | . | -34.0 | . | . | .
CCOC(=O)C1CCN(C(=O)c2sc3nc(C)nc(N4CCC(C)CC4)c3c2C)CC1 | . | 5.0 | . | 0.1 | 88.2* | 9.1
Cc1ccc(C(=O)/C=C/C(=O)c2ccc(C)cc2)cc1 | 11.5 | 23.0* | -7.9 | 49.9 | 37.9 | 112.5*
CCc1cccc2c(C(=O)CN3C(=O)NC(C)(c4cccc5ccccc45)C3=O)c[nH]c12 (stereo not drawn) | 1.8 | 15.0 | 24.7 | 1.0 | 2.9 | 59.6*
CCN(CC)CCCNC1=C(Cl)C(=O)c2ccccc2C1=O | 65.3* | 3.7 | 69.9* | 110.2* | 23.6 | 18.3
CN(C)CCCN1c2ccccc2Sc2ccc(Cl)cc21 | 5.1 | 4.8 | 1.7 | -16.1 | -11.2 | 75.4*!
CCCNC(=O)N1CCC2(CC1)CN(C(C)=O)[C@H](CO)c1c2c2ccc(OC)cc2n1C | 18.9 | . | . | . | . | .
O=C(C[C@H]1CC[C@H]2[C@@H](COC[C@@H](O)CN2Cc2ccc(F)cc2)O1)NCc1ccccc1Cl | 3.8 | . | 78.7* | . | . | .
O=C(C[C@H]1C[C@@H]2c3cc(NC(=O)CC4CC4)ccc3O[C@@H]2[C@@H](CO)O1)NCc1ccncc1 | -6.1 | . | -14.8 | . | . | .
SMILES | EWS-Fli inh | ABHD5-PLIN5 inh | PAX8 inh HTS | TRPM1 prom inh | Shn3 3UTR inh | Peg3 promoter
CC1(C)Cc2c(sc(NC(=O)c3ccc4c(c3)OCCO4)c2C(N)=O)C(C)(C)N1 | 9.3 | -1.6 | 3.3 | 0.1 | -29.9 | 17.9
COC1(OC)C(/C=C/c2ccc(C)cc2)C(C#N)(C#N)C1(OC)OC (stereo not drawn) | . | 22.0* | 85.0* | 28.2 | ? | 21.6
CO[C@@H](CN(C)S(=O)(=O)c1cccc(Cl)c1)[C@@H](C)CN(C(=O)Nc1ccccc1F)[C@H](C)CO | -9.1 | . | . | . | . | .
CC(=NNC(=S)N(Cc1ccccn1)Cc1ccccn1)c1cnccn1 | 6.5 | -23.5 | 20.9 | 79.8* | 95.1* | 53.9*
C[C@@H]1CN([C@@H](C)CO)C(=O)c2c(c3ccccc3n2C)-c2ccccc2CO[C@@H]1CN(C)S(=O)(=O)c1cn(C)cn1 | 1.5 | . | -5.0 | . | . | .
CCOc1cc(Br)cc(/C=N/NC(=O)c2cccnc2)c1O | 2.7 | -6.2 | 31.6 | 48.9 | 92.1* | 62.0*
CO[C@@H]1CN(C)C(=O)c2ccc(NC(=O)c3ccc(-c4ccccc4)cc3)cc2OC[C@@H](C)NC[C@@H]1C | 15.7 | . | 16.3 | . | . | .
COc1ccccc1NC(=O)c1cnc(SCC(=O)NCC2CCCO2)n(C)c1=O (stereo not drawn) | 11.1 | 18.5 | 3.0 | 68.1* | -7.0 | 0.1
Cc1cccc(NC(=O)CSc2nnc(-c3ccc(S(=O)(=O)N4CCCC4)cc3)o2)c1 | 3.1 | -6.5 | . | 13.2 | 7.0 | -0.1
Cc1cccnc1CCNC(=O)c1ccc(OC2CCN(Cc3ccccn3)CC2)cc1 | 0.0 | 4.3 | -19.0 | 18.2 | 12.8 | 72.3*
O=C(CNc1cccc2ccccc12)N/N=C/C(Br)=C/c1ccccc1 | . | 9.6 | . | 9.6 | 90.5* | 27.8
COc1cccc(C=NNC(=O)C(C)SC(C)C(=O)NN=Cc2cccc(OC)c2)c1 (stereo not drawn) | -2.0 | 0.6 | -4.7 | 9.4 | -7.2 | 6.4
COC(=O)CSc1nnc(C)c(=O)[nH]1 | . | 0.3 | . | -1.5 | -10.8 | 9.3
Cc1cccc(C)c1N/C=C/c1onc(C)c1[N+](=O)[O-] | . | 4.7 | . | -14.9 | -12.1 | 17.6
Cc1ccccc1CN(C)CCS(=O)(=O)c1cc(Cl)ccc1Cl | 11.8 | 22.6* | 20.3 | 8.7 | -2.5 | 11.2
COC(=O)c1ccc2c(c1)C(NC(C)=O)CCc1cc(OC)c(OC)c(OC)c1-2 (stereo not drawn) | 46.4 | 9.3 | 85.2* | 34.8 | 12.3 | -39.7
CNC(=O)C[C@@H]1CC[C@H]2[C@@H](COC[C@@H](O)CN2S(=O)(=O)c2ccc(Oc3ccccc3)cc2)O1 | -4.2 | . | -10.4 | . | . | .
c1ccc(-c2cn3nc4c(nc3n2)CCCC4)cc1 | . | -12.8 | . | 73.1* | 16.3 | -3.4
O=C(CNS(=O)(=O)c1c(Cl)cccc1Cl)OCC(=O)c1ccc[nH]1 | -2.7 | -0.2 | 75.1* | 4.8 | 5.0 | -1.2
CC1=C/C(=C(/c2cc(C)c(O)c(Br)c2)c2ccccc2S(=O)(=O)O)C=C(Br)C1=O | -32.0 | 8.8 | 76.7* | 47.3 | 32.3 | 28.0
O=c1c(Cl)c(NCCCO)cnn1-c1nc2ccccc2[nH]1 | . | 5.2 | . | 4.6 | 9.9 | 98.7*
